Activity calls are given as the source filed them. How the source made its calls: active means hit-call score of the fitted dose curve at least 0.9, where 1 is the maximum; inactive means score below 0.9.

Assay [1] can be described thus: APR_HepG2_CellCycleArrest_24hr: Apredica 24-hour HepG2 Assay for Cell Cycle Arrest (AID 2282905).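 Further: cell cycle arrest scored as ratio of 2N to 4N nuclear DNA content.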 The note with it: imaging, actives raise or lower the signal. The method, boiled down:
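After 24 h exposure at 0.39–200 uM in 0.5% DMSO, fixed cells received Hoechst 33342 staining. Imaging quantified per-nucleus DNA content; gain or loss fitted against DMSO controls.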

Assay [2] is described as follows: APR_HepG2_NuclearSize_24hr: Apredica 24-hour HepG2 Assay for Nuclear Size (AID 2282907). To be noted: high-content imaging, actives raise or lower the signal. In short, it runs like this:
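Nuclear size from Hoechst 33342-stained, formaldehyde-fixed HepG2 nuclei imaged by high-content microscopy, after 24 h dosing at ten concentrations from 0.39 to 200 uM in 0.5% DMSO; gain or loss relative to DMSO baseline.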

Assay [3] is described as follows: APR_HepG2_CellLoss_24hr: Apredica 24-hour HepG2 Assay for Cell Loss (AID 2282908).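 On AC50: fit in both directions so a hit may be cell loss or gain.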 To be noted: high-content imaging. In short, it runs like this: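 Nuclei stained with Hoechst 33342 after formaldehyde fixation (3.7%) were imaged at 20x to count cells. Exposure lasted 24 hr, at ten concentrations from 0.39 to 200 uM in duplicate, with 0.5% v/v DMSO. Fit bidirectional, relative to DMSO.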

A short description of assay [4]: APR_HepG2_MicrotubuleCSK_24hr: Apredica 24-hour HepG2 Assay for Microtubule CSK Stabilty (AID 2282909). The note with it: HepG2 microtubule cytoskeleton imaging, actives raise or lower the signal. In short, it runs like this:
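Fixed HepG2 cells were stained for alpha-tubulin and imaged after 24 hr exposure to ten concentrations spanning 0.39–200 uM in 0.5% DMSO. Signal change was fitted in both directions relative to DMSO; taxol was the positive control.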

Assay [5] in a line: APR_HepG2_MitoticArrest_24hr: Apredica 24-hour HepG2 Assay for Mitotic Arrest (AID 2282910). To be noted: high-content imaging, actives raise or lower the signal. In short, it runs like this: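 Treatment lasted 24 hr in the human HepG2 line at 0.39–200 uM, solvent held at 0.5% DMSO. Fixed cells were stained with Hoechst 33342 and anti-phospho-histone H3, imaged at 20x, and analysed by gain- or loss-of-signal fitting against DMSO.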

The nature of assay [6]: APR_HepG2_MitoMembPot_24hr: Apredica 24-hour HepG2 Assay for Mitochondrial Membrane Potential (AID 2282911). To be noted: imaging, actives raise or lower the signal. The method, boiled down:
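HepG2 human liver cells were exposed 24 hr to compounds at 0.39–200 uM (final DMSO 0.5% v/v) in duplicate. MitoTracker Red CMXRos (250 nM, 30 min) was loaded before formaldehyde fixation; fluorescence was imaged by ArrayScan HCS and fitted bidirectionally versus DMSO.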

Assay [7] in a line: APR_HepG2_MitoMass_24hr: Apredica 24-hour HepG2 Assay for Mitochondrial Mass (AID 2282912). To be noted: high-content imaging, actives raise or lower the signal. The method, boiled down: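 Endpoint is MitoTracker Red CMXRos (250 nM, 30 min, pre-fixation) intensity from 20x high-content imaging, nuclei located by Hoechst. Human HepG2 cells received ten concentrations from 0.39 to 200 uM in 0.5% DMSO for 24 hr, duplicate wells. Bidirectional fit relative to DMSO.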

Assay [8] in a line: APR_HepG2_p53Act_24hr: Apredica 24-hour HepG2 Assay for p53 Activation (AID 2282913).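 Further: p53 protein immunofluorescence averaged per cell in HepG2 with Hoechst nuclei.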 To be noted: high-content imaging, actives raise or lower the signal. In short, it runs like this:
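HepG2 cells exposed 24 hr to compounds at 0.39–200 uM (10 concentrations, duplicate), final DMSO 0.5% v/v. After formaldehyde fixation and Triton permeabilization, p53 was immunolabeled (sheep anti-p53, Cy5 secondary) with Hoechst 33342 nuclear counterstain, then imaged by high-content fluorescence microscopy.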

Assay [9] is described as follows: APR_HepG2_CellCycleArrest_72hr: Apredica 72-hour HepG2 Assay for Cell Cycle Arrest (AID 2282914). The note with it: high-content imaging, actives raise or lower the signal. The method, boiled down: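 HepG2 cells were exposed to compounds at 0.39–200 uM (0.5% v/v DMSO final, duplicates) for 72 hr, fixed in 3.7% formaldehyde, permeabilized and stained with Hoechst 33342. Nuclear DNA content was quantified by high-content imaging; gain or loss of signal was fitted bidirectionally against DMSO.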

The nature of assay [10]: APR_HepG2_CellLoss_72hr: Apredica 72-hour HepG2 Assay for Cell Loss (AID 2282915). The note with it: high-content imaging. The method, boiled down:
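HepG2 cells were exposed for 72 hr to compounds at 0.39–200 uM (ten concentrations, duplicate) in 0.5% v/v final DMSO. Nuclei were stained with Hoechst 33342 after 3.7% formaldehyde fixation, imaged at 20x, and counted; fits bidirectional versus DMSO.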

Assay [11] is described as follows: APR_HepG2_P-H2AX_72hr: Apredica 72-hour HepG2 Assay for H2AX Phosphorylation (AID 2282916).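 Further: phospho-histone H2A.x immunostain intensity per cell marking DNA damage.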 The note with it: imaging, actives raise or lower the signal. In short, it runs like this:
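Phospho-histone H2A.x immunofluorescence, multiplexed with Hoechst and c-Jun, quantified by high-content imaging. Compounds applied to HepG2 for 72 h across ten concentrations (0.39–200 uM, 0.5% DMSO), in duplicate; DMSO baseline.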

A short description of assay [12]: APR_HepG2_MitoMembPot_72hr: Apredica 72-hour HepG2 Assay for Mitochondrial Membrane Potential (AID 2282917). The note with it: imaging, actives raise or lower the signal. In short, it runs like this: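 HepG2 cells exposed 72 h to compounds at 0.39–200 uM (0.5% v/v DMSO, duplicates); MitoTracker Red CMXRos 250 nM loaded 30 min before 3.7% formaldehyde fixation, imaged by HCS fluorescence. Bidirectional fit versus DMSO.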

A short description of assay [13]: APR_HepG2_MitoticArrest_72hr: Apredica 72-hour HepG2 Assay for Mitotic Arrest (AID 2282918). The note with it: high-content imaging, actives raise or lower the signal. In short, it runs like this: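 HepG2 cells were exposed for 72 hr to compound at 0.39–200 uM (10 concentrations, duplicate) in 0.5% v/v DMSO, fixed in 3.7% formaldehyde, immunostained for phospho-histone H3 with Hoechst 33342 and imaged by high-content fluorescence; bidirectional fits versus DMSO.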

The nature of assay [14]: APR_HepG2_P-H2AX_24hr: Apredica 24-hour HepG2 Assay for H2AX Phosphorylation (AID 2282920). The note with it: high-content imaging, actives raise or lower the signal. The method, boiled down: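 HepG2 human liver cells were exposed for 24 hr to compounds at 0.39–200 uM in duplicate, with 0.5% v/v DMSO final. Fixed cells were immunostained for phospho-histone H2A.x plus Hoechst 33342, imaged by HCS fluorescence, and fitted bidirectionally against DMSO.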

Assay [15] can be described thus: APR_HepG2_StressKinase_72hr: Apredica 72-hour HepG2 Assay for Stress Kinase (AID 2282921). The note with it: HepG2 stress kinase (phospho-c-Jun) imaging, actives raise or lower the signal. The method, boiled down: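 Stress kinase signal is phospho-c-Jun immunofluorescence (1:500 primary, Cy3 secondary) in fixed, permeabilized human HepG2 cells imaged at 20x. Exposure lasted 72 hr over ten concentrations from 0.39 to 200 uM, 0.5% DMSO, in duplicate. Bidirectional fit versus DMSO.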

A short description of assay [16]: APR_HepG2_StressKinase_24hr: Apredica 24-hour HepG2 Assay for Stress Kinase (AID 2282922). To be noted: HepG2 stress kinase (phospho-c-Jun) imaging, actives raise or lower the signal. In short, it runs like this:
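After 24 hr compound treatment (up to 200 uM, final DMSO 0.5% v/v), HepG2 cells are fixed and multiplex-labeled; phospho-c-Jun intensity is captured by high-content fluorescence imaging and analyzed relative to DMSO.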

Assay [17] can be described thus: APR_HepG2_p53Act_72hr: Apredica 72-hour HepG2 Assay for p53 Activation (AID 2282923).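 Further: average cellular p53 protein immunofluorescence intensity in HepG2 cells.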 To be noted: high-content imaging, actives raise or lower the signal. The method, boiled down:
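After 72 h with compound (ten points, 0.39 to 200 uM, final DMSO 0.5% v/v), fixed HepG2 cells were labelled with sheep anti-p53 and Hoechst 33342 and imaged; gain or loss versus DMSO scored.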

Assay [18] can be described thus: APR_HepG2_MitoMass_72hr: Apredica 72-hour HepG2 Assay for Mitochondrial Mass (AID 2282924).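 Further: MitoTracker Red CMXRos stain intensity per cell imaged as mitochondrial mass.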 To be noted: high-content imaging, actives raise or lower the signal. The method, boiled down: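 Steps: treat HepG2 72 hr (0.39–200 uM, duplicate wells); load MitoTracker Red CMXRos, 250 nM, 30 min; fix with 3.7% formaldehyde, permeabilise with 0.5% Triton X-100; capture images, nuclei via Hoechst 33342; fit bidirectionally against DMSO.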

Assay [19] can be described thus: APR_HepG2_NuclearSize_72hr: Apredica 72-hour HepG2 Assay for Nuclear Size (AID 2282925). To be noted: high-content imaging, actives raise or lower the signal. In short, it runs like this:
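Compounds (0.39–200 uM, final DMSO 0.5%) were applied to HepG2 for 72 hr. Cells were then formaldehyde-fixed, permeabilized and labelled with Hoechst 33342. Nuclear diameter was quantified from six images per well.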

The nature of assay [20]: APR_HepG2_MicrotubuleCSK_72hr: Apredica 72-hour HepG2 Assay for Microtubule CSK Stabilty (AID 2282919). To be noted: HepG2 microtubule cytoskeleton, high-content imaging, actives raise or lower the signal. In short, it runs like this: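 Ten-point dosing (0.39–200 uM, 0.5% DMSO) of HepG2 for 72 hr, with taxol as the cytoskeletal positive control. The cells were formaldehyde-fixed and then stained with alpha-tubulin/Cy5 and Hoechst. Imaging at 20x used a −2 um Z offset for tubulin.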

In the case of `CCN(CC)N=O`, the molecule was classed as inactive in assay [1], in assay [2], in assay [3], in assay [4], in [5] and in assay [6]. Also, the call in assay [7], in assay [8], in assay [9], in assay [10], in assay [11] and in assay [12] was inactive. Further, the result in assay [13], in [14], in [15], in [16], in assay [17] and in [18] was inactive. Also, the molecule was called inactive in assay [19].

Turning to `ClCCOCCCl`, the molecule was called inactive in assay [1], in assay [2], in assay [3], in assay [4], in assay [5] and in assay [6]. Further, the call in [7], in [8], in assay [9], in [10], in assay [11] and in assay [12] was inactive. Further, the outcome in [13], in assay [14], in assay [15], in assay [16], in assay [17] and in [18] was inactive. Further, in [19], the molecule was classed as inactive.

Take `[As]#[In]`: the molecule was classed as inactive in assay [1], in assay [2], in assay [3], in [4], in assay [5] and in assay [6]. For the same molecule, the outcome in [7], in assay [9], in assay [10], in assay [11], in [12] and in assay [13] was inactive. Further, the molecule was called inactive in assay [20], in [14], in assay [15], in assay [16], in [17] and in [18]. For the same molecule, the outcome in assay [19] was inactive.

For the molecule `O=Cc1ccco1`, the outcome in assay [1], in assay [2], in assay [3], in assay [4], in assay [5] and in [6] was inactive. The outcome in assay [7], in assay [9], in [10], in assay [11], in assay [12] and in assay [13] was inactive. Besides, the result in assay [20], in [14], in assay [15], in assay [16], in assay [17] and in [18] was inactive. The outcome in assay [19] was inactive.

With `Oc1ccccc1Cl`, the result in [1], in assay [2], in assay [3], in assay [4], in [5] and in assay [6] was inactive. The call in [7], in assay [8], in assay [9], in [10], in assay [11] and in [12] was inactive. Moreover, the outcome in [13], in assay [14], in assay [15], in assay [16], in assay [17] and in assay [18] was inactive.

For `N#CC(Br)(Br)C(N)=O`, the molecule was called inactive in assay [1], in [2], in [3], in assay [4], in [5] and in assay [6]. The molecule was classed as inactive in assay [7], in [8], in [9], in [10], in [11] and in [12]. Further, the molecule was called inactive in [13], in assay [14], in assay [15], in [16], in assay [17] and in [18].

For the molecule `Oc1ccc2ccc3cccc4ccc1c2c34`, the molecule was called inactive in [1], in assay [2], in assay [4], in [9], in assay [15] and in [17]. Also, the AC50 in assay [3] is 77.9 µM (active); in assay [5], 82.2 µM (active); in [6] it was 30.6 µM (active); in assay [7] it was 31.9 µM (active); in [8] it was 49.1 µM (active); in [10], 84 µM (active). Further, the concentration at half-maximal activity (AC50) is 50.3 µM (active) in [11]; 75.4 µM (active) in assay [12]; 63.9 µM (active) in assay [13]; 62.9 µM (active) in [14]; 80.8 µM (active) in assay [16]; 46.4 µM (active) in [18].

Source of the values: PubChem BioAssay (EPA / NIEHS).
